Compound activity as filed in PubChem BioAssay.
Shown are actives, neighbours in structure and some others; about 2.4% of the full set was active somewhere.
Insulin prom inh: inhibitors of insulin promoter-driven GFP, primary screen, imaging, TRM-6 cells (human fetal islet line), eGFP reporter, cell count; actives 0.9% (n = 130,000); inhibition, % at 2 µM; reporter expression induced with tamoxifen;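 active = inhibition above the mean plus 3 SD, with well images judged a real hit on visual review, cut at about 60% in these data, passing the limit was not always enough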
S1P3 antagonist: S1P3 receptor antagonists, primary screen, cell-based; Sphingosine 1-phosphate receptor 3 (Homo sapiens), Q99500; CHO S1P3 NFAT-BLA reporter, FRET fluorescence, antagonist mode; inhibition, % at 4.98 µM; actives 0.27% (n = 170,000); AID 485, 2006;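 active = inhibition above the plate cutoff, the mean inhibition of test wells on that plate plus 3 SD, cut at about 28% in these data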;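 note: cells challenged with S1P at its EC80 of 0.8 µM; blue over green emission ratio from cleaved BLA substrate after 4 h stimulation; 0% = S1P-stimulated wells and 100% = unstimulated DMSO-only wells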
S1P4 antag: S1P4 receptor antagonists, primary screen, cell-based | S1P4-expressing cells, antagonist mode, reporter read-out | Sphingosine 1-phosphate receptor 4 (Homo sapiens), O95977 | inhibition, % at 4.98 µM | actives 0.26% (n = 220,000); in the data active = inhibition above about 29%;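 note: 0% = wells stimulated with agonist and 100% = vehicle wells without agonist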
S1P4 ag: S1P4 receptor agonists, primary screen, cell-based | S1P4-expressing cell line, agonist reporter assay | activation, % at 4.98 µM | actives 0.35% (n = 220,000) | AID 1509, 2009; in the data active = activation above about 11%;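 note: 0% = DMSO vehicle and 100% = reference agonist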
EP2 mod: EP2 receptor modulators, cAMP readout, primary screen, cell-based, HTRF cAMP, PGE2 stimulation | AID 940, 2007 | EP2-expressing cells, cAMP HTRF FRET, PGE2 co-stimulation | induction, % at 25 µM | actives 0.83% (n = 260,000);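 active = compounds whose cAMP rise, as percent of the full-agonist control response, exceeds 60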;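 note: rat C6 glioma line stably carrying human EP2 under a CMV promoter; the protocol text gives 20 µM as final concentration; 100% = response of wells given 1 µM PGE2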
PGE2 EP2 inh: human EP2 receptor antagonists, primary screen, TR-FRET cAMP, C6 glioma cells. inhibition, % at 25 µM. actives 0.52% (n = 260,000). C6 glioma cells expressing human EP2; cells stimulated with saturating PGE2. Prostaglandin E2 receptor EP2 subtype (Homo sapiens), P43116. AID 1422, 2008;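 active = percent inhibition above 40 after rounding to a whole number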;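 note: rat C6 glioma host cells with rolipram phosphodiesterase inhibitor present; the protocol text gives 20 µM as final concentration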
S1P4 ag conf: S1P4 receptor agonists, retest, confirmation, cell-based, high throughput | actives 7% (n = 740) | S1P4 agonist cell-based reporter assay | shares compounds with S1P4 ag | activation, % at 4.98 µM; in the data active = activation above about 12%;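 note: 0% = vehicle and 100% = full reference agonist response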
S1P1 agonist: S1P1 receptor agonists, human, counter-screen for S1P4 agonist project, cell-based; shares compounds with S1P4 ag; S1P1 agonist cell-based assay, activation; activation, % at 4.98 µM; actives 4% (n = 740); in the data active = activation above about 21%;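 note: 0% = vehicle wells and 100% = reference agonist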
Target sequence (P21453 whole entry, looked up): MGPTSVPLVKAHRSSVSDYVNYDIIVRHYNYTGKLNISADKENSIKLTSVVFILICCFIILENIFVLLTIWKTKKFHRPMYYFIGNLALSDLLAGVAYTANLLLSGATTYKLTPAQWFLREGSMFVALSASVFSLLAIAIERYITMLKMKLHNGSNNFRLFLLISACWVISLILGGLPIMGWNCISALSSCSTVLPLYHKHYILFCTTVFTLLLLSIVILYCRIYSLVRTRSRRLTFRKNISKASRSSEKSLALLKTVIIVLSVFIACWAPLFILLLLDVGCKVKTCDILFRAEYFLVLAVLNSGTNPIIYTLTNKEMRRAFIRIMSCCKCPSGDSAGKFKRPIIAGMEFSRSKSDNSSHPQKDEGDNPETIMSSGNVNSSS
The depositor's hits bear a star.

What do the screens show for `O=C(NCCNS(=O)(=O)c1ccc2ccccc2c1)c1cccs1`?
EP2 mod: 10; PGE2 EP2 inh: 10

What do the screens show for `CCN(c1ccccc1)S(=O)(=O)c1cc(NC(=O)Nc2ccccc2C#N)ccc1Cl`?
Insulin prom inh: -26; S1P3 antagonist: 2; S1P4 antag: -12; S1P4 ag: 1; EP2 mod: 0; PGE2 EP2 inh: 7

What do the screens show for `COCCNC(=O)c1ccccc1NC(=O)Cc1ccccc1[N+](=O)[O-]`?
S1P3 antagonist: -6; S1P4 antag: -1; S1P4 ag: 235*; EP2 mod: -11; PGE2 EP2 inh: 6; S1P4 ag conf: -3; S1P1 agonist: -7

How did NS(=O)(=O)c1cc2c(cc1Cl)NC(c1ccccc1)NS2(=O)=O (stereo unspecified) do in these assays?
EP2 mod: 12; PGE2 EP2 inh: 9

What do the screens show for `Cc1cc(C(=O)N/N=C/c2cc([N+](=O)[O-])ccc2O)c2ccccc2n1`?
Insulin prom inh: -10; S1P3 antagonist: -7; S1P4 antag: -10; S1P4 ag: 22*; EP2 mod: -16; PGE2 EP2 inh: 12; S1P4 ag conf: -2; S1P1 agonist: -1

Results for CCOC(=O)/C=c1\s/c(=C(\C#N)C(=O)OCC)n(-c2ccccc2)c1=O ?
S1P4 antag: -2; S1P4 ag: 160*; EP2 mod: 5; PGE2 EP2 inh: 11; S1P4 ag conf: -2; S1P1 agonist: -6

Results for CCOc1ccc(NC(=O)Nc2cccn(Cc3ccccc3)c2=O)cc1 ?
Insulin prom inh: 21; S1P3 antagonist: 9; S1P4 antag: -10; S1P4 ag: 38*; EP2 mod: 13; PGE2 EP2 inh: 6; S1P4 ag conf: -1; S1P1 agonist: 0

Results for COc1ccccc1OCC(=O)NCc1nc(-c2ccccc2)no1 ?
Insulin prom inh: 32; S1P3 antagonist: 0; S1P4 antag: -9; S1P4 ag: 76*; EP2 mod: -2; PGE2 EP2 inh: 6; S1P4 ag conf: -1; S1P1 agonist: 1

Results for CSc1n[nH]c2nc3c(c(=O)n12)C1(CCCCC1)Cc1ccccc1-3 ?
S1P3 antagonist: 5; S1P4 antag: 3; S1P4 ag: 2; EP2 mod: -11; PGE2 EP2 inh: 16

How did COc1ccc(Cl)cc1C(=O)Nn1cnc2ccccc2c1=O do in these assays?
S1P3 antagonist: -14; S1P4 antag: -14; S1P4 ag: 137*; EP2 mod: -5; PGE2 EP2 inh: 7; S1P4 ag conf: -2; S1P1 agonist: 0

Results for O=C(Nc1ccccc1)N1CC=C(c2ccc(F)cc2)CC1 ?
Insulin prom inh: inconclusive; S1P3 antagonist: 15; S1P4 antag: -10; S1P4 ag: 1; EP2 mod: -12; PGE2 EP2 inh: 19

What do the screens show for `CCC(=O)Nc1nn(C)c2nc3c(C)cccc3cc12`?
Insulin prom inh: -14; S1P3 antagonist: -36; S1P4 antag: 3; S1P4 ag: 1; EP2 mod: -9; PGE2 EP2 inh: 12

Results for O=C(Nc1ccccc1-c1ccccc1)C1CCCCC1 ?
S1P3 antagonist: -11; S1P4 antag: 4; S1P4 ag: 12*; EP2 mod: 26; PGE2 EP2 inh: 8; S1P4 ag conf: -2; S1P1 agonist: -3

Results for CCN=c1scc(C)n1/N=C/c1ccc(O)c(O)c1O ?
Insulin prom inh: 10; S1P4 antag: -7; S1P4 ag: 1; EP2 mod: -16; PGE2 EP2 inh: 4

Results for CC1CCN(c2ccc(NC(=O)c3ncoc3-c3ccccc3F)cc2C(N)=O)CC1 ?
EP2 mod: 0; PGE2 EP2 inh: 7

What do the screens show for `O=C(CCCC(=O)NCC1CCCO1)NCC1CCCO1` (stereo unspecified)?
Insulin prom inh: -257; S1P3 antagonist: -9; S1P4 antag: 2; S1P4 ag: 39*; EP2 mod: 23; PGE2 EP2 inh: 7; S1P4 ag conf: -2; S1P1 agonist: 0

Results for COc1ccc(CC2(CO)CCN(Cc3cnn(C)c3C)CC2)cc1 ?
S1P3 antagonist: -11; S1P4 antag: 8; S1P4 ag: 17*; EP2 mod: 7; PGE2 EP2 inh: 1; S1P4 ag conf: -1; S1P1 agonist: -8

How did O=C(CSc1nnc(NC(=O)Cc2ccccc2)s1)NCc1ccco1 do in these assays?
Insulin prom inh: 5; S1P3 antagonist: -11; S1P4 antag: 3; S1P4 ag: 17*; EP2 mod: 13; PGE2 EP2 inh: 6; S1P4 ag conf: -3; S1P1 agonist: -3

Results for COc1cc(C)nc(Nc2nc(C)c(C(C)=O)s2)n1 ?
Insulin prom inh: 0; S1P4 antag: -16; S1P4 ag: 12*; EP2 mod: 4; PGE2 EP2 inh: 22; S1P4 ag conf: -3; S1P1 agonist: 0

Results for Cc1nnc(NC(=O)COc2ccc(Cl)c(C)c2)s1 ?
EP2 mod: -35; PGE2 EP2 inh: 6

Results for CCOC(=O)CSC1=NC(=O)/C(=C/c2ccc(Br)cc2)S1 ?
Insulin prom inh: 36; S1P3 antagonist: -13; S1P4 antag: 15; S1P4 ag: -2; EP2 mod: -84; PGE2 EP2 inh: 15

Results for COc1ccc(CCC(=O)N2CCCSC2=Nc2ccc(C(C)=O)cc2)cc1 ?
S1P3 antagonist: -9; S1P4 antag: -5; S1P4 ag: 23*; EP2 mod: -14; PGE2 EP2 inh: 15; S1P4 ag conf: 1; S1P1 agonist: -1

What do the screens show for `CCC(=O)NC(=S)Nc1cc(C(=O)O)ccc1OC`?
Insulin prom inh: 21; S1P3 antagonist: -18; S1P4 antag: -5; S1P4 ag: 0; EP2 mod: 13; PGE2 EP2 inh: 4

How did Cc1cc(C)c(S(=O)(=O)NCCc2ccccc2)c(C)c1 do in these assays?
S1P3 antagonist: 6; S1P4 antag: -9; S1P4 ag: 21*; EP2 mod: -27; PGE2 EP2 inh: 3; S1P4 ag conf: -1; S1P1 agonist: -7

Results for CNc1nc2c(c(=O)[nH]c(=O)n2C)n1Cc1cccc(C)c1 ?
EP2 mod: -25; PGE2 EP2 inh: 7

How did O=C(Cn1c(Cc2ccccc2)nc2ccccc21)NCc1ccc2c(c1)OCO2 do in these assays?
S1P3 antagonist: -6; S1P4 antag: -14; S1P4 ag: 22*; EP2 mod: 24; PGE2 EP2 inh: 6; S1P4 ag conf: -2; S1P1 agonist: -4
